# Experimental data reported in the supplement of paper PMC10720658.
# ± gives the standard deviation of the averaged measurements.
# System: AEK1 (Tb927.3.2440)
# Assay: percent reduction in TR-FRET probe signal relative to DMSO control; higher = stronger displacement of ATP-site probe (binding)
# Conditions: 1 µM; incubation time 1 h
row,SMILES,percent reduction in TR-FRET probe signal
1,Cn1cc(-c2[nH]c3cc(NC(=O)[C@H](N)C4CCCCC4)cc4c3c2C=NNC4=O)cn1,76.9 ± 6.5%
2,Nc1cccc(S(=O)(=O)N2CCCN(S(=O)(=O)c3ccc4c(c3)OCCO4)CC2)c1,-6.38 ± 4.5%
3,N#CC[C@@H](C1CCCC1)n1cc(-c2ncnc3[nH]ccc23)cn1,19.4 ± 9.1%
4,Cc1cc2c(F)c(Oc3ncnn4cc(OC[C@@H](C)OC(=O)[C@H](C)N)c(C)c34)ccc2[nH]1,8.47 ± 14%
5,C#Cc1cccc(Nc2ncnc3cc4c(cc23)OCCOCCOCCO4)c1 [Icotinib],-5.67 ± 19%
6,Cn1cc(-c2ccc3ncc(Cc4ccc5ncccc5c4)n3n2)cn1,4.34 ± 8.7%
7,S=C(NCc1ccc2c(c1)OCO2)N1CCN(c2ncnc3c2oc2ccccc23)CC1 [Amuvatinib (MP-470)],3.8 ± 9.9%
8,COc1ccc(S(=O)(=O)N(CCO)c2ccccc2CN(C)C/C=C/c2ccc(Cl)cc2)cc1.O=P(O)(O)O [KN-93 Phosphate],-9.18 ± 9.6%
9,COc1ccc(COc2cc3oc(=O)c4cc(C(C)O)ccc4c3cc2OC)cc1 (stereo not drawn) [Palomid 529 (P529)],-5.44 ± 9.3%
10,COc1cc2ncnc(Oc3cccc(NC(=O)Nc4cc(C(C)(C)C(F)(F)F)on4)c3)c2cc1OC,1.1 ± 13%
11,C=CCc1ccc(O)c(-c2ccc(O)c(CC=C)c2)c1 [Honokiol],1.65 ± 8.9%
12,NC(=O)c1cccc(-c2cc(Nc3ccc(OC(F)(F)F)cc3)ncn2)c1,-4.38 ± 9.6%
13,N#C/C(=C\c1ccc(O)c(O)c1)C(=O)NCc1ccccc1 [AG-490 (Tyrphostin B42)],-5.12 ± 12%
